Hits are enriched below; roughly 1.1% of the tested compounds scored in any of these assays.
Tb PFK inh = inhibitors of T. brucei phosphofructokinase | O15648 | T. brucei PFK, ADP-Glo luminescence | Potency, µM (highest dose often 57.5 µM), hits mostly inhibitors | 330,000 tested, 0.17% active; further: nearly all actives have a fitted effect of over 60% in size
Target sequence (O15648 whole entry, looked up): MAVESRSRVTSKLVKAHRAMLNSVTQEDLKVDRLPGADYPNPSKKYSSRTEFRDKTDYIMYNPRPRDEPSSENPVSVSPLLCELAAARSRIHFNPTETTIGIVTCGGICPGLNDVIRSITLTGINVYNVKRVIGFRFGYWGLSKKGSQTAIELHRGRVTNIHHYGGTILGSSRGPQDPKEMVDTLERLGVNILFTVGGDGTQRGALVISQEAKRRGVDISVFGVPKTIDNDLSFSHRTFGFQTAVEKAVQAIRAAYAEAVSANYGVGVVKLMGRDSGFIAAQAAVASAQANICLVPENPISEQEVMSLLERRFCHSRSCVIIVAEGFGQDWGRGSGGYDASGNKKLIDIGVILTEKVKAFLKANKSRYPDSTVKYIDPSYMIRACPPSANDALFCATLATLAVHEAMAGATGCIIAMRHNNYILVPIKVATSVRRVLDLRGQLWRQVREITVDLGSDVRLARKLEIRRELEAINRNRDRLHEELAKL
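ADP-Glo luminescence quantified ADP after 45 min at room temperature, with 1.25 nM T. brucei PFK, 0.1 mM ATP and 0.5 mM fructose-6-phosphate in pH 8.0 TEA buffer. qHTS titrations up to 57 µM; curves classified by quality.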
p53 reactivation = restores transcriptional activity of mutant p53; H1299 p53-A138V BP100-luciferase reporter, luminescence, 24 h; Potency, µM (doses to about 92.2 µM), usual class: activators; 320,000 tested, 0.063% active; AID 504706; further: nearly all actives have a fitted effect of over 45% in size
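p53-null H1299 cells stably carrying temperature-sensitive p53-A138V and a BP100-luciferase reporter were pinned with compounds (4-point, 1:5 series) and held 24 hrs at 37 deg C. Luminescence was read 10 min after detection reagent.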
gsp antagonist = antagonists of gsp mutant (McCune-Albright syndrome). gsp-mutant cells, cAMP HTRF, 30 min. Potency, µM (highest dose often 76.9 µM), actives largely listed as inhibitors. 340,000 tested, 0.4% active. AID 624288; calls by dose curve; cell line not stated here;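 further: intracellular cAMP measured with PDE inhibitor Ro 20-1724 present during compound exposure; nearly all actives have a fitted effect of over 65% in size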
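G418-selected cells were plated in DMEM/10% FBS for 16-24 h at 37C, then treated with compounds plus the PDE inhibitor […] (300 uM solution added) for 30 min at 37C. Intracellular cAMP was measured by HTRF after 30 min lysis at room temperature.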
gsp agonist = agonists of gsp mutant (McCune-Albright syndrome). gsp mutant cells, cAMP HTRF, 30 min. Potency, µM (highest dose often 76.9 µM), most hits filed as activators. 340,000 tested, 0.13% active. AID 624287; active means well fitted activation curve with a large enough effect; inconclusive means small, poorly fitted or top-dose-only effect, or another doubt; inactive means no such curve, though single readings can be large or run the other way; cell line not stated here;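 further: phosphodiesterase inhibitor Ro 20-1724 added with compounds to block cAMP breakdown; nearly all actives have a fitted effect of over 60% in size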
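Cells in DMEM/10% FBS with G418 were pretreated with compounds in DMSO plus […] (300 uM stock) for 30 min at 37C. cAMP was measured by HTRF (cAMP-d2 plus anti-cAMP antibody-K) after 30 min at room temperature.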
RXFP1 ag = agonists of human relaxin receptor RXFP1; Q9HBX9; HEK293T-RXFP1 cAMP TR-FRET, 30 min; response scale: percent of porcine relaxin response, buffer zero; Potency, µM (top dose mostly 57.5 µM), hits mostly activators; 370,000 tested, 0.3% active; further: nearly all actives have a fitted effect of over 60% in size
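cAMP rise read by TR-FRET after 30 min, 37C compound exposure (up to 58 uM) in RXFP1-transfected HEK293 cells with Ro 20174 present. EC50 from Hill-equation fits, with 29 nM porcine relaxin as 100% and buffer as basal.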
RXFP1 antagonist = RXFP1 (human) relaxin receptor antagonism; Q9HBX9; HEK293-RXFP1, relaxin-stimulated cAMP HTRF, 30 min; stronger effect = lower value; activity change, negative = inhibition, % at 57.5 µM; 350,000 tested, 0.59% active; AID 1259400;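 active means activity change of -60% or lower, but not beyond a set lower limit; inconclusive means change between -60% and -40%, or beyond the set limit; inactive means change above -40%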
Of the large screens only hits and unclear results are named; the others gave an inactive call. Unless noted, the call rests on the fitted dose curve; in most records, active means well fitted curve in the direction sought with a large enough effect; inconclusive means small, poorly fitted or top-dose-only effect, or another doubt; inactive means no such curve, though single readings can be large; an effect the other way counts as inactive or inconclusive.

COC(=O)C1C(=O)c2c([nH]c(C(=O)OC3CCCC3C)c2C)CC1C (stereo unspecified)	p53 reactivation inconclusive, RXFP1 antagonist -62.7
COc1ccc2oc(=O)c(-c3csc(Nc4ccc(O)cc4)n3)cc2c1	p53 reactivation inconclusive, gsp antagonist 25.1µM
Cc1ccc(CNC(=O)CCc2nnc3ccc(N4CCC5(CC4)OCCO5)nn23)cc1	gsp agonist inconclusive, RXFP1 ag 18µM
Cc1ccc(NC(=O)CN2CCc3ccccc3C2)cc1S(=O)(=O)N1CCOCC1	none
COc1ccc(NS(=O)(=O)c2cccc(NC(=O)c3ccc(Cl)nc3)c2)cc1	p53 reactivation inconclusive, gsp antagonist inconclusive, RXFP1 antagonist -71
Cc1cc(C(=O)COC(=O)c2ccc(O)cc2)c(C)n1-c1ccccc1F	RXFP1 antagonist -83
COc1ccc(CNC(=O)c2cc3c(=O)n4cccc(C)c4nc3n(CC3CCCO3)c2=N)cc1 (stereo unspecified)	gsp agonist 2.24µM, RXFP1 ag inconclusive
CN=C1S/C(=C\c2cn(CC(=O)OC)c3ccccc23)C(=O)N1C	none
COc1ccc(N2CCN(S(=O)(=O)c3ccc(-c4cnc(C5CC5)o4)cc3)CC2)cc1	none
CCOc1ccc(NC(=O)c2c3c(nc4ccccc24)CCC3)cc1	gsp agonist inconclusive
Cc1cc(C)c2c(NC(N)=S)n[nH]c2n1	none
O=C(CCN1C(=O)c2cccc3cccc(c23)C1=O)N1CCOCC1	none
CCC1CN(C(=O)N2CCC(C(=O)NCCCc3ccccc3)CC2)c2cc(C)ccc2O1 (stereo unspecified)	RXFP1 antagonist -69 (no result: Tb PFK inh, p53 reactivation, gsp antagonist, gsp agonist)
NNC(=O)c1cccc(S(=O)(=O)Nc2cc(Cl)ccc2Cl)c1	none
COCCNC(=O)c1ccc(-n2c(SCc3cc(F)ccc3F)nc3ccccc3c2=O)cc1	none (no result: RXFP1 antagonist)
C[n+]1c2n(c3ccccc31)N=C(c1cc(C(C)(C)C)c(O)c(C(C)(C)C)c1)CS2	RXFP1 antagonist -85
CC(CCc1ccccc1)NC(=O)COC(=O)c1ccc(S(C)(=O)=O)c([N+](=O)[O-])c1 (stereo unspecified)	gsp antagonist inconclusive, RXFP1 antagonist -89
O=C(NNc1c2ccccc2nc2ccccc12)c1ccc(O)cc1	gsp antagonist 35µM
COc1ccccc1NC(=O)Cn1c(=O)n(CCc2ccccc2)c(=O)c2sc3ccccc3c21	none (no result: Tb PFK inh, p53 reactivation, gsp antagonist, gsp agonist, RXFP1 antagonist)
COc1ccc(N2CCN(c3cnc4ccccc4n3)CC2)cc1	gsp agonist inconclusive
COc1ccc(OC)c(NC(=O)COC(=O)c2n[nH]c3ccccc23)c1	gsp antagonist 45µM
O=C(Cc1ccc(F)cc1)Nc1nc(-c2ccc(F)cc2)cs1	RXFP1 antagonist inconclusive
Cc1ccc(S(=O)(=O)c2cc3c(=O)n4ccccc4nc3n(C3CCCC3)c2=N)cc1	RXFP1 antagonist -84
O=C(O)c1cccc2c1C(=O)N(CC1CCCO1)C2 (stereo unspecified)	none
CCc1cccc(NC(=O)c2cccc3c2C(=O)N(CC2CCCO2)C3)c1 (stereo unspecified)	gsp antagonist 35µM
Cc1cc(C)c(NS(=O)(=O)c2c(C)noc2C)c(C)c1	none
Cc1ccc(S(=O)(=O)Nc2ccccc2C(=O)Nc2nc(-c3ccc(F)cc3)cs2)cc1	none (no result: RXFP1 antagonist)
CNC(=O)c1cc2ncc(C(F)(F)F)cc2s1	gsp agonist inconclusive, RXFP1 antagonist -82
Cc1cccc(NS(=O)(=O)c2cc([N+](=O)[O-])ccc2C)n1	RXFP1 antagonist -62
COc1cccc(N2CCN(c3ncnc4c3cnn4-c3ccc(C)cc3C)CC2)c1	gsp antagonist 7.9µM (no result: RXFP1 antagonist)
COc1ccc(N(C(=O)c2ccncc2)S(=O)(=O)c2ccc(Cl)cc2)cc1	gsp antagonist 50µM, gsp agonist inconclusive (no result: p53 reactivation)
OC(COc1cc(Cl)c(Cl)cc1Cl)CN1CCN(c2ncccn2)CC1 (stereo unspecified)	RXFP1 antagonist inconclusive

Screens as filed in PubChem BioAssay.
